Tb PFK block: inhibitors of T. brucei phosphofructokinase | 0.17% of 330,000 active | O15648 | AID 485367 | Potency, µM (top dose mostly 57.5 µM), for the others: top-dose activity, negative = inhibition, actives largely listed as inhibitors | T. brucei PFK, ADP-Glo luminescence;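 further: 0% = uninhibited 1x PFK enzyme wells and -100% = no-enzyme wells; nearly all actives have a fitted effect of over 60% in size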
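Activity is normalized to no-enzyme wells (full inhibition) and 1.25 nM enzyme wells (no inhibition). Reaction: 0.5 mM F6P, 0.1 mM ATP, 45 min RT, ADP-Glo luminescence; concentration-response curves fitted and classed by quality.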
p53 reactivator: restores transcriptional activity of mutant p53; H1299 p53-A138V BP100-luciferase reporter, luminescence, 24 h; Potency, µM (series often up to 92.2 µM), inactives show at the highest dose activity change, positive = activation, usual class: activators; 0.063% of 320,000 active; further: % of control where 0% means no effect; nearly all actives have a fitted effect of over 45% in size
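H1299 (p53-null), stable ts p53-A138V + BP100-Luc; 1000 cells/well, Opti-MEM/10% FBS; cpd 4 pt, 1:5; 24 h, 37 deg C, 5% CO2; detection reagent 10 min RT; luminescence.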
ASM inhibitor: human S-ASM enzyme inhibition; P17405; placental ASM, HMU-PC fluorogenic substrate, 60 min; Potency, µM (top dose mostly 57.5 µM), for the others: at the highest dose activity change, negative = inhibition, most hits filed as inhibitors; AID 504937; 0.006% of 340,000 active
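Human placenta-derived ASM preincubated with compound 10 min at room temperature, then reacted with 9 uM (final) fluorogenic HMU-PC substrate for 60 min at 37 C. Stop solution raises pH to 10; fluorescence read at Ex 386/Em 447 nm.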
ERG-DNA inh: inhibitors of human ERG Ets domain-DNA interaction; Potency, µM (top dose mostly 76.9 µM), inactives show at the highest dose FP activity, negative = inhibition, most hits filed as inhibitors; 0.028% of 370,000 active; P11308; fluorescence polarization, His-ERG Ets domain / labelled DNA; active means well fitted inhibition curve with a large enough effect in the polarisation, with a control signal flat; inconclusive means small, poorly fitted or top-dose-only effect, or effect the other way, or a change in a side signal; inactive means no such curve, though single readings can be large or run the other way; the % refers to the polarisation;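 further: polarization taken with two DNA probes labelled with fluorescein and Texas red; % of control where 0% means no effect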
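His-tagged ERG Ets domain (1 uM in the protein solution; 300mM KCl, 50mM Tris-HCl, 1mM EDTA, 1mM DTT, pH 7.5) received compound, then a probe mix of 5 nM fluorescein-DNA and 100nM Texas-615-DNA. Fluorescence polarization was read for both dyes.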
A-T KAP1 phos: potential ataxia-telangiectasia treatments restoring KAP-1 phosphorylation. Potency, µM (series often up to 57.5 µM), without a hit: top-dose activation, actives largely listed as activators. F2112 A-T fibroblasts, KAP-1 phosphorylation AlphaLISA; neocarzinostatin DNA damage 30 min before lysis. 0.19% of 320,000 active. AID 485349; further: % of control where 0% means no effect; nearly all actives have a fitted effect of over 45% in size
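hTERT-immortalized A-T patient fibroblasts (F2112), 500 cells/well in OPTI-MEM, 1% FBS, got compounds for 60 min, then NCS for 30 min at 37C. Lysates were then assayed for phospho-KAP-1 by AlphaLISA (anti-pKAP1 donor, anti-KAP1 acceptor beads), 6 hr at 25C.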
KAT2A inh: inhibitors of human GCN5L2 histone acetyltransferase; GCN5L2 HAT assay, ThioGlo1 CoA-SH fluorescence; Potency, µM (series often up to 58.9 µM), for the others: at the top dose activity change, negative = inhibition, usual class: inhibitors; 0.21% of 390,000 active; further: on the % scale 0 is the no-effect control and ±100 the full control effect
Target sequence (Q92830 whole entry, looked up): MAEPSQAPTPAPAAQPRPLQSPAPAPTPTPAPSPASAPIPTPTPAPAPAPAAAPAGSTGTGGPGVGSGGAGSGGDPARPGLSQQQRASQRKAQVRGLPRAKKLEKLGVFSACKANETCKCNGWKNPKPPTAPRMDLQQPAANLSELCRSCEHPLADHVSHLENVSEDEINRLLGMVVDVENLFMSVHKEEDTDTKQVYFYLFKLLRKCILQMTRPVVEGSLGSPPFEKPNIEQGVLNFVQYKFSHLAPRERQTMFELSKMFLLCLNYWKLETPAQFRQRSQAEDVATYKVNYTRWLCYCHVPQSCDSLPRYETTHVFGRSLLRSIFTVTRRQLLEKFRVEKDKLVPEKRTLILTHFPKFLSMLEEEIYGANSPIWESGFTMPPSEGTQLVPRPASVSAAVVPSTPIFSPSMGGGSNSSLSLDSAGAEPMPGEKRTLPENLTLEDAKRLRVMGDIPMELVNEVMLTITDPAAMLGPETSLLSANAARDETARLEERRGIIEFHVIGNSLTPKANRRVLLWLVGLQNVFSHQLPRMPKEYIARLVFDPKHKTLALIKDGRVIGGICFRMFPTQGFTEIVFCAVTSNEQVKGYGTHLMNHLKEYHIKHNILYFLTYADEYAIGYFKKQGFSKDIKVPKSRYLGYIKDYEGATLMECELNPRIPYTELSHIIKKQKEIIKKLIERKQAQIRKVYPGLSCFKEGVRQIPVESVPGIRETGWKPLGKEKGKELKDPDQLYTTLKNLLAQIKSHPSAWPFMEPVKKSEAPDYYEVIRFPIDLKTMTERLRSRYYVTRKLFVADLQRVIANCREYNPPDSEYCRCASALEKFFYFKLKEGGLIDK
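Titration-based screen in which CoA formation is detected via maleimide probe ThioGlo1 (50uM) turning fluorescent on thiol reaction; substrates H3(1-25) 75uM and acetyl-CoA 70uM, GCN5L2 20nM, 20 min incubation at room temperature.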
* hit, by the source's call; i = inactive; ? = inconclusive; · = not tested or not shown; [ ] = remark or other dose. A selection: hits, their analogues and other compounds. The true share with any hit is near 0.55%. Unless noted, the call rests on the fitted dose curve; in most records, active means well fitted curve in the direction sought with a large enough effect; inconclusive means small, poorly fitted or top-dose-only effect, or another doubt; inactive means no such curve, though single readings can be large; an effect the other way counts as inactive or inconclusive. Potency means the concentration at half of the fitted maximal effect.

SMILES	Tb PFK block	p53 reactivator	ASM inhibitor	ERG-DNA inh	A-T KAP1 phos	KAT2A inh
O=C1C(I)=CC(=C(c2cc(I)c(O)c(I)c2)c2ccccc2C(=O)O)C=C1I	·	·	·	·	·	3.55µM*
CCOc1ccc(NC(=O)c2cccn(Cc3cccc(Cl)c3)c2=O)cc1	·	·	·	14.8%	·	-12.7%
Cc1ccc(N2C(=O)NC(=O)/C(=C/C=C/c3ccco3)C2=O)cc1	?	-48.2%	3.3%	?	-8.7%	21.7%
O=C1NC(=O)C(=O)C(=O)N1	·	·	·	·	·	-13.3%
C[n+]1c(-c2ccccc2)c2cc(N)ccc2c2ccc(N)cc21	-7.3%	·	-13.8%	14.1µM*	-9.9%	-0.3%
Cc1cc2ccccc2n1CCNC(=O)Cc1ccccc1	0.4%	-1.4%	3.4%	35.5µM*	-7.9%	-2.4%
CCOc1ccc(C(C)=O)cc1Cc1c(O)[nH]c(=S)[nH]c1=O	-12.5%	-4.2%	1.4%	15.5%	-12.7%	14.1µM*
COC(=O)C1=C(c2ccc(Cl)c(C(F)(F)F)c2)C[C@@H]2CC[C@H]1N2C(=O)NCCOc1ccc(OC)cc1	5.7%	4.3%	-3.1%	-17.4%	20µM*	-12.0%
OC12C3C4CC5C6C4C1C6C(C53)N2CCc1cccc(F)c1 (configuration not stated)	·	·	·	·	·	-15.2%
O=c1ccc2cc(O[C@@H]3O[C@@H](CO)[C@H](O)[C@@H](O)[C@@H]3O)c(O)cc2o1	0.0%	4.4%	i	-8.8%	18.7%	22.4µM*
CC[C@H](C)[C@H](NC(=O)[C@H](CCCN=C(N)N)NC(=O)[C@H](CCCN=C(N)N)NC(=O)[C@H](CC(C)C)NC(=O)[C@H](Cc1ccccc1)NC(=O)CNC(=O)CNC(=O)[C@@H](N)Cc1ccc(O)cc1)C(=O)N[C@@H](CCCN=C(N)N)C(=O)N1CCC[C@H]1C(=O)N[C@@H](CCCCN)C(=O)N[C@@H](CC(C)C)C(=O)N[C@@H](CCCCN)C(=O)O	·	·	·	·	·	5.2%
ClC1=C(Cl)C(Cl)=C(Cl)C1=C/C=C/c1ccccc1	-6.8%	?	-13.7%	-2.0%	-1.3%	-4.5%
O=C1OC(c2cc(I)c(O)c(I)c2)(c2cc(I)c(O)c(I)c2)c2ccccc21	·	·	·	·	·	8.91µM*
COP(=S)(OC)Oc1nc(Cl)c(Cl)cc1Cl	·	·	·	·	·	20µM*
CCCCn1c(NS(=O)(=O)c2ccccc2)c(C(=O)OCC)c2nc3ccccc3nc21	2.4%	-14.4%	i	-8.4%	·	25.1µM*
Oc1cccc[c]1[Hg][Cl]	·	·	·	·	·	0.0891µM*
CCCOc1ccc2[nH]cc(C3=CCNCC3)c2n1	·	·	·	·	·	-10.5%
CC(C)[C@@]1(NC(=O)[C@H]2CC3c4cccc5[nH]cc(c45)C[C@H]3N(C)C2)O[C@@]2(O)C3CCCN3C(=O)[C@@H](Cc3ccccc3)N2C1=O (some centres not stated)	·	·	·	·	·	-23.8%
O=C(Nc1ccc2c(c1)OCCO2)c1cccn(Cc2ccccc2)c1=O	·	·	·	-1.9%	·	-14.3%
Cc1cc(SCc2sc(-c3ccc(C(F)(F)F)c(F)c3)nc2C)ccc1OCC(=O)O	·	·	·	·	·	31.6µM*
NC(=O)O	·	·	·	·	·	-17.1%
COc1cc(CC(=O)OCC2=C[C@H]3[C@@H]4C(C)(C)[C@]4(OC(C)=O)[C@H](OC(=O)Cc4ccccc4)[C@@H](C)[C@]3(O)[C@@H]3C=C(C)C(=O)[C@@]3(O)C2)ccc1O	·	·	·	·	·	-15.0%
Cc1cccc(N2C(=O)/C(=C/c3ccc(N4CCN(C)CC4)o3)C(=O)NC2=S)c1C	0.0%	?	-5.0%	82.5%	-3.1%	0.0%
CCOP(=S)(OCC)O/N=C(\C#N)c1ccccc1Cl	·	·	·	·	·	-17.6%
O=[N+]([O-])c1ccc(-c2[se]c3ccccc3c2I)cc1	·	·	·	·	·	25.1µM*
SMILES	Tb PFK block	p53 reactivator	ASM inhibitor	ERG-DNA inh	A-T KAP1 phos	KAT2A inh
CCOc1ccc(N2C(=O)/C(=C\c3cccs3)C(=O)NC2=S)cc1	7.5%	2.7%	-8.8%	83.0%	-0.9%	-22.6%
Cc1cc2c(C(C)C)c(O)c(O)c(C=O)c2c(O)c1-c1c(C)cc2c(C(C)C)c(O)c(O)c(C=O)c2c1O	?	-11.7%	·	·	-15.6%	7.94µM*
CCCCCCCC/C=C\CCCCCCCC(=O)OC[C@@H](COP(O)(O)=S)OC	·	·	·	·	·	5.01µM*
CC1CN(c2ccccc2)NC1=O (configuration not stated)	4.7%	13.9%	-3.0%	18.6%	7.4%	11.0%
O=C(COC(=O)Cc1ccccc1)Nc1ncc(Cl)cc1Cl	-1.6%	-3.1%	1.5%	1.1%	1.3%	-3.6%
CN1CCCC(C(=O)c2ccc(-c3ccccc3)cc2)C1 (configuration not stated)	1.8%	11.3%	1.6%	4.2%	0.4%	-3.4%
O=C(Nc1ccc(Cl)cc1)Nc1ccc(Cl)c(Cl)c1	-10.2%	28.2µM*	-12.8%	23.0%	9.4%	0.2%
COP(=O)(OC)c1nc(-c2cccc3ccccc23)oc1N1CCOCC1	0.3%	-9.2%	i	3.6%	27.7%	28.2µM*
CN(C)CCN(C)CCc1ccc(Cl)c(Cl)c1	·	·	·	·	·	-8.4%
Cc1ccccc1N1C(=O)/C(=C/c2ccco2)C(=O)NC1=S	?	-6.5%	·	·	-7.5%	2.24µM*
CCNc1nc(Cl)nc(NCC)n1	·	·	·	·	·	28.2µM*
CCOc1ccc(N2C(=O)/C(=C/c3ccco3)C(=O)NC2=S)cc1	-27.5%	?	?	15.6%	-16.9%	22.4µM*
O=C(COc1ccc2ccc(=O)oc2c1)N1CCC(C(=O)O)(c2ccccc2)CC1	0.2%	11.5%	12.2%	16.6%	1.9%	25.1µM*
CN1CCCC(C(O)(c2ccccc2)c2ccccc2)C1 (configuration not stated)	-3.0%	-8.8%	3.5%	-3.2%	3.16µM*	-0.5%
Oc1cc[c]([Hg][Cl])cc1	·	·	·	·	·	0.141µM*
CC[C@@]1(O)C(=O)OCc2c1cc1n(c2=O)-c2cc3ccccc3nc2C1	·	·	·	·	·	28.2µM*
CN(C)C(=S)SSC(=S)N(C)C	?	-10.6%	0.2%	-1.3%	-5.9%	14.1µM*
CC(C)C1C(=O)N2CCC[C@H]2[C@]2(O)O[C@](NC(=O)[C@@H]3C=C4c5cccc6[nH]cc(c56)C[C@H]4N(C)C3)(C(C)C)C(=O)N12 (some centres not stated)	·	·	·	·	·	-12.2%
OCC(O)Cc1ccc2c(c1)OCO2 (configuration not stated)	·	·	·	·	·	-10.5%
CCN1C[C@@]2(COC)CC[C@H](O)[C@@]34[C@@H]2C[C@@H]([C@@H]13)[C@]1(O)C[C@@H](OC)C2C[C@H]4[C@H]1[C@H]2OC(C)=O	·	·	·	·	·	9.7%[21.4 µM]
C[C@@]12CC[C@H](O)C[C@@H]1CC[C@H]1[C@@H]2C[C@@H](O)[C@]2(C)[C@@H](C3=CC(=O)OC3)CC[C@]12O	·	·	·	·	·	0.0%[21.4 µM]
C[C@H](N)C(=O)N[C@@H](C)C(=O)N[C@@H](Cc1ccccc1)C(=O)CCl	·	·	·	·	·	9.2%
CON(C)C(=O)Nc1ccc(Br)c(Cl)c1	·	·	·	·	·	24.6%

Screening data (PubChem)
